Measurements published in PubChem BioAssay AID624330 (Southern Research Specialized Biocontainment Screening …, 2012).
In all, about 340,000 compounds went through this assay and about 2,100 (0.62%) were called active.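 The calls were made as follows: active = first-screen hits whose inhibition reached a set limit at any dose in the follow-up dose series; inconclusive = inhibition above the set first-screen limit but never retested; inactive = the rest.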 The list is a sample of the results. Results with a measured potency or affinity are listed apart.

Each compound was assayed against Rac GTPase-activating protein 1 (Homo sapiens) (UniProt Q9H0H5) (assay: blockers of MgcRacGAP-driven Rac1 GTP hydrolysis – biochemical, ADP Hunter fluorescence, primary and confirmatory, confirmation (AID 624330;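 also: fluorescence reports GDP produced by GAP-driven GTP hydrolysis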)). Details: MgcRacGAP-stimulated Rac1 GTP hydrolysis, at 30 µM, active compounds read high, GST-tagged Rac1 F28L mutant substrate.
Rac GTPase-activating protein 1 (Homo sapiens), sequence (Q9H0H5 whole entry, looked up): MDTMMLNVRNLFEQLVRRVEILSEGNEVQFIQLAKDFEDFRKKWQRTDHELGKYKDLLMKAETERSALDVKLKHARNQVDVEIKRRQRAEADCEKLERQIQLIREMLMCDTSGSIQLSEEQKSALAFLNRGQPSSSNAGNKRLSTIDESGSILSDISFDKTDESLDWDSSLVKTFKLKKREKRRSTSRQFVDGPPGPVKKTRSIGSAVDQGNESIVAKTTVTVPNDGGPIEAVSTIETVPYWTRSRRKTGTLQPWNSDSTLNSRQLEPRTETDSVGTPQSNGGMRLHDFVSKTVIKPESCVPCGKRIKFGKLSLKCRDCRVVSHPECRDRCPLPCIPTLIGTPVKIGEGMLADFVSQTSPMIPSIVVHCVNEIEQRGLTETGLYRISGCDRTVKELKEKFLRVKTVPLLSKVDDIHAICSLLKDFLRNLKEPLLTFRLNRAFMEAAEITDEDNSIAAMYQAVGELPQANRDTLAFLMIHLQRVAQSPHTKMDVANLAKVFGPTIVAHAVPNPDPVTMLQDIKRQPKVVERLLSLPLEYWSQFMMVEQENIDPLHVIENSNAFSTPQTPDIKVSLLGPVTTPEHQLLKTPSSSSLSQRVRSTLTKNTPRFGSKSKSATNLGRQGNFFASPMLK

inhibition, inactive:
Nc1nc2n(n1)C(=O)CC(c1ccccc1)N2 (stereo unspecified) -15.9%
CC(=O)Nc1ccc(S(=O)(=O)NC(C)C(=O)OCC(=O)Nc2ccc(F)cc2Cl)cc1 (stereo unspecified) 4.68%
COc1ccc(NC(=O)[C@H](C)NC(N)=O)cc1S(=O)(=O)Nc1cc(C)ccc1Br 9.93%
CC1CCN(c2ccc(C(F)(F)F)cc2N)CC1 3.8%
Nc1cc(Cl)ccc1N1CCCCC1 1.75%
Nc1cc(Cl)ccc1N1CCCCCC1 -8.8%
O=S(=O)(c1ccc(N2CCOCC2)c(Cl)c1)N1CCOCC1 2.67%
CC(=O)Nc1cc(C(F)(F)F)ccc1N1CCOCC1 2.07%
Nc1cc(Cl)ccc1N1CCOCC1 2.6%
O=C(CN(c1ccccc1)S(=O)(=O)c1ccc(Cl)cc1)Nc1cccnc1 -2.54%
C[C@@H](OC(=O)c1[nH]cnc1C(=O)NCc1ccc(CNC(=O)OC(C)(C)C)cc1)c1ccccc1 7.47%
COc1ccccc1NC(=O)CCC(=O)OCC(=O)c1ccc(C)c([N+](=O)[O-])c1 4.59%
Cc1ccc(NC(=O)Cc2nnc(SCC(=O)NC3=NCCS3)n2C)cc1 9.68%
CC(C)Sc1oc(-c2ccco2)nc1S(=O)(=O)c1ccc(F)cc1 9.8%
COc1cc2nc(NC(=O)c3ccc(Cl)cc3)sc(=O)c2cc1OC 12.1%
Cc1cccc(OC(C)C(=O)Nc2nc(-c3ccncc3)cs2)c1 (stereo unspecified) 5.11%
Cc1cccc(Cn2c(N(C)Cc3ccccc3)nc3c2c(=O)[nH]c(=O)n3C)c1 10.6%
C=CCn1c(Cc2ccc(OCC)cc2)nnc1SCC(N)=O 4.65%
Cc1c(Cl)cccc1NC(=S)N1CCN(Cc2ccccc2)CC1 6.91%
COc1cc(/C=N/NC(=O)CCC(=O)Nc2ccc(C)cc2)ccc1O 26.5%
Cc1nc(CC(=O)N/N=C/c2ccc(OCC(=O)O)cc2)cs1 -8.35%
O=C(CCC(=O)Nc1ccc(Br)cc1)N/N=C/c1ccc(F)cc1 3.09%
O=C(CCC(=O)Nc1ccc(Br)cc1)N/N=C/c1ccc(O)cc1 22.7%
O=C(Cc1ccccc1)NN=Cc1ccccc1 -1.49%
COc1cc(/C=N/NC(=O)CCC(=O)Nc2ccc(Br)cc2)ccc1O 25.9%
O=C(CCC(=O)Nc1ccc(F)cc1)N/N=C/c1ccc(Br)cc1 3.6%
Cc1ccc(NC(=O)CCC(=O)N/N=C/c2cccnc2)cc1 1.87%
Cc1ccc(Cl)cc1N1CCN(C(=O)C2CCN(S(=O)(=O)c3cnc[nH]3)CC2)CC1 -2.49%
COc1cc(C(=O)OC(C)C(=O)NC2CCCCC2C)c([N+](=O)[O-])cc1OC (stereo unspecified) -4.78%
Cc1cccc(C)c1NC(=O)N1CC=CCC1 8.07%
CCc1c(C)nc(N2CCN(c3ccccc3)CC2)[nH]c1=O -0.57%
Cc1cc(=O)[nH]c2c1c(-c1ccccc1)nn2C 4.24%
O=C1CN(C(=O)c2ccc(F)cc2)c2ccccc2N1 12.4%
CC(=O)Nc1cccc(NC(=O)c2csc(C)c2)c1 8.66%
O=C(O)c1ccc(N2CCCCC2)cc1O 10.7%
COC(=O)[C@@]1(C)[C@H]2C(=O)N(C)C(=O)[C@H]2[C@H]2CN(C)C(=NC3CCCCC3)N21 9.12%
N#Cc1cnn(-c2nc3sc4c(c3c(=O)[nH]2)CCCC4)c1N 11.7%
CN1C(=O)CCS(=O)(=O)C1c1ccc(Cl)c(Cl)c1 (stereo unspecified) 8.53%
COc1ccc(NC(=O)CSc2nc3c(c(=O)n(C)c(=O)n3C)n2C)c(OC)c1 4.73%
CCOc1ccc(/C=N/NC(=O)CC(=O)Nc2ccc(Cl)c(Cl)c2)cc1 4.45%
O=C(CC(=O)Nc1cccc(Cl)c1)N/N=C\c1ccccc1 1.72%
CC(C)(C)OC(=O)N1CCC(C(=O)N[C@@H](Cc2ccccc2)C(=O)O)CC1 4.57%
CCC(CC)C(=O)c1c[nH]c(C(=O)O)c1 6.73%
Cc1[nH]c2ccccc2c1-c1csc(NC(=O)CSCC(=O)O)n1 19.6%
Cc1[nH]c2ccccc2c1-c1csc(NC(=O)CN2CCOCC2)n1 25.6%
CCOc1ccc(NC(=O)c2ccc(F)c(S(=O)(=O)N3CCCC3)c2)cc1 10.8%
COc1ccc(N2C(=O)C(F)(F)C2c2cccc(F)c2)cc1 (stereo unspecified) 5.49%
O=c1[nH]n(-c2ccccc2Cl)c(=O)c2ccccc12 4.42%
COc1ccc(Oc2c(Cl)cnn(-c3ccc(F)cc3)c2=O)cc1 4.49%
CC(=O)Nc1ccc(-n2c(=O)c3ccccc3c3ccccc3c2=O)cc1 8.38%
N#Cc1ccc2c(=O)n(-c3ccccc3)sc2c1 22.6%
O=c1nc(-c2ccccc2Cl)c2cc(F)ccc2[nH]1 9.68%
CC(=O)Nc1ccc2c(=O)n(-c3ccccc3)sc2c1 23.5%
O=C(c1sc2cc(F)ccc2c1Cl)N1CCN(c2ccccc2)CC1 -1.95%
Cc1cccc(CSC2=NCCN2C(=O)c2ccc(S(=O)(=O)N(C)C)cc2)c1 4.49%
CCOC(=O)CNC(=O)Cn1cnc2c(nnn2-c2ccc(C)cc2)c1=O 1.26%
COCCOCC(O)CN1CCN(c2ccc(C)cc2)CC1 (stereo unspecified) 24.5%
C[C@@H]1CN([C@@H](C)CO)C(=O)CCCn2nncc2CO[C@H]1CN(C)C(=O)OCc1ccccc1 7.03%
CN1CCN(S(=O)(=O)c2cccc(C(=O)N(C)CC(=O)Nc3ccc(F)c(F)c3F)c2)CC1 9.79%
Cc1ccc2nc(SCC(=O)NCc3ccc(F)cc3)nc(=O)n2c1 6.12%
Cc1ccc(C(=O)Nc2ccc(N3CCOCC3)cc2)cc1S(=O)(=O)N1CCCCC1 3.29%
